Experiments:
Test in all cases: DAPPL (digital affinity profiling via proximity ligation, sequencing); 10 mM Tris-HCl pH 7.5, 50 mM NaCl, 1 mM DTT, 4% glycerol, room temperature, 30 min; GST-TFs on glutathione beads, 16-mer random dsDNA library, 0.1% formaldehyde crosslink after washing; high values mean tight binding
FLI1 = target: T1, FLI1 (Homo sapiens, UniProt Q01543 1-452); settings: protein: recombinant; tags: N-terminal GST; dsDNA, one strand shown
T1 sequence: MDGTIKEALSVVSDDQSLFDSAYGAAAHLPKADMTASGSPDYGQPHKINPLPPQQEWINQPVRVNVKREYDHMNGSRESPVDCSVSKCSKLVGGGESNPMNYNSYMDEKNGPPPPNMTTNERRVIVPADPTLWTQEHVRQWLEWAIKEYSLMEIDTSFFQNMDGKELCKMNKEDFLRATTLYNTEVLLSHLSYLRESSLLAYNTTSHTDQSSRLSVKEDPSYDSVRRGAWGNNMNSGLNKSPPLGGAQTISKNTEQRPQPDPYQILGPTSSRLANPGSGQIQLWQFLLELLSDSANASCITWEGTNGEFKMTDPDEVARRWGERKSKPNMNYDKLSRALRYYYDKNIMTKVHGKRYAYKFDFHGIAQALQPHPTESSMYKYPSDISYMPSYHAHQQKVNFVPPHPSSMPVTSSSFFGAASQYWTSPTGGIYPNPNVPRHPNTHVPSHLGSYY
In short: (§1)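 A tag-only sample was pooled with DNA-barcoded human transcription factors that had been expressed in yeast as GST fusions and captured on glutathione beads. The pools were incubated for 30 min at room temperature with 200 nmole of a random double-stranded 16-mer DNA library in Tris/NaCl/DTT/glycerol buffer, then washed, crosslinked with 0.1% formaldehyde, proximity-ligated (BsaI/T4 ligase, 1 h, 37 °C), PCR-amplified and sequenced on an Illumina NextSeq500. Binding signal is each hexamer's read frequency for a factor divided by its frequency for the tag-only sample.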

ELK1 = target: T2, ELK1 (Homo sapiens, UniProt P19419 1-428); settings: protein: recombinant; tags: N-terminal GST; dsDNA, one strand shown
T2 sequence: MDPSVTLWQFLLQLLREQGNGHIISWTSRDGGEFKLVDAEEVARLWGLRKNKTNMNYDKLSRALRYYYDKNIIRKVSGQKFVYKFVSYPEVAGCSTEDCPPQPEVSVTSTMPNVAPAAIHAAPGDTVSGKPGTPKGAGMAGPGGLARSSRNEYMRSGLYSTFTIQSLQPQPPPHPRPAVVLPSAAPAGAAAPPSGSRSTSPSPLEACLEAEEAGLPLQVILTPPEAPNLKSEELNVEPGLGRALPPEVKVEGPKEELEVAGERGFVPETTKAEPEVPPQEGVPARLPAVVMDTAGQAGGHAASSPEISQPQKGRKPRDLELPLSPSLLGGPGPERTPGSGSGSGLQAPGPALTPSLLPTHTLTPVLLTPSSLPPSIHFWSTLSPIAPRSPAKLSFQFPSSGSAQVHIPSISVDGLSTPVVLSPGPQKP
In short: as §1

GABPA = target: T3, GABPA (Homo sapiens, UniProt Q06546 1-454); settings: protein: recombinant; tags: N-terminal GST; dsDNA, one strand shown
T3 sequence: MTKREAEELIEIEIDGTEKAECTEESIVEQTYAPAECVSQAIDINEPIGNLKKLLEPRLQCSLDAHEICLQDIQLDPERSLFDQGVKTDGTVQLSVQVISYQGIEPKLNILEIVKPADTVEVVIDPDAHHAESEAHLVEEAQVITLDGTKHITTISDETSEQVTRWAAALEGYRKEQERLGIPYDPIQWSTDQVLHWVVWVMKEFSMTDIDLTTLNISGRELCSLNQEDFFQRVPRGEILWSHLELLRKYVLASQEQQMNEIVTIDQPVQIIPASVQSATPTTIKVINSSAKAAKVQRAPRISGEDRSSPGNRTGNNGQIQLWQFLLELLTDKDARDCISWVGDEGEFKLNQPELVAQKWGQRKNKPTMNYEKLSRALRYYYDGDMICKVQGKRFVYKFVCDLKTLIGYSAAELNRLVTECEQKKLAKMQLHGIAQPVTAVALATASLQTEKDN
In short: as §1

ERG = target: T4, ERG (Homo sapiens, UniProt P11308 1-479); settings: protein: recombinant; tags: N-terminal GST; dsDNA, one strand shown
T4 sequence: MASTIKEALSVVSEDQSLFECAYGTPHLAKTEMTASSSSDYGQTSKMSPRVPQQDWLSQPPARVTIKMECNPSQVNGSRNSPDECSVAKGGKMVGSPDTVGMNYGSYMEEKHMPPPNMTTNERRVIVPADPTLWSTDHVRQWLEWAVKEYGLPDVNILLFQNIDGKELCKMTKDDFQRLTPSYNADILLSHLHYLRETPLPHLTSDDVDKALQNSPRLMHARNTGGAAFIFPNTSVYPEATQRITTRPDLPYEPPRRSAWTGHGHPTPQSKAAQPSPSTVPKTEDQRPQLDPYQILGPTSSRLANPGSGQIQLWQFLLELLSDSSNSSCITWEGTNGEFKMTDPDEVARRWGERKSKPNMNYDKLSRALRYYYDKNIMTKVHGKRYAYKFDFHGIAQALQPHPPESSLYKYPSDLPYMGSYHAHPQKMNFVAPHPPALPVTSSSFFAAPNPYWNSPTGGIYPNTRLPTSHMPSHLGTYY
In short: as §1

ELF1 = ELF1 (Homo sapiens, UniProt P32519 1-619); settings: protein: recombinant; tags: N-terminal GST; dsDNA, one strand shown
In short: as §1

EHF = target: T5, EHF (Homo sapiens, UniProt Q9NZC4 1-300); settings: protein: recombinant; tags: N-terminal GST; dsDNA, one strand shown
T5 sequence: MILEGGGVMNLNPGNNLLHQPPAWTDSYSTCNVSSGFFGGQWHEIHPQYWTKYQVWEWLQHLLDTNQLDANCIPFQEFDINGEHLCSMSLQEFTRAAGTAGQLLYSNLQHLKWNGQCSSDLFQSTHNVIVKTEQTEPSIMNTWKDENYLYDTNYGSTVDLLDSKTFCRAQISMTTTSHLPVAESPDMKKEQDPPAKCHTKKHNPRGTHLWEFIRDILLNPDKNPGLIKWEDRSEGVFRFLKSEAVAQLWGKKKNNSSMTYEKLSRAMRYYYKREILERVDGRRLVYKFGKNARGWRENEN
In short: as §1

SPI1 = SPI1 (Homo sapiens, UniProt P17947 1-270); settings: protein: recombinant; tags: N-terminal GST; dsDNA, one strand shown
In short: as §1

SPIB = SPIB (Homo sapiens, UniProt Q01892 1-262); settings: protein: recombinant; tags: N-terminal GST; dsDNA, one strand shown
In short: as §1

FEV = target: T6, FEV (Homo sapiens, UniProt Q99581 1-238); settings: protein: recombinant; tags: N-terminal GST; dsDNA, one strand shown
T6 sequence: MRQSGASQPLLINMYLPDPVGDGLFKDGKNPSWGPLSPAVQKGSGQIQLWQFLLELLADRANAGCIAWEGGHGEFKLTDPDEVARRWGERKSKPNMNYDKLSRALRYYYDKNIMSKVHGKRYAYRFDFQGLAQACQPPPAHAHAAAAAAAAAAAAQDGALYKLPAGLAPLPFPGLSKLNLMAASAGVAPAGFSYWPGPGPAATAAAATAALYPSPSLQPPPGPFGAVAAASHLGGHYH
In short: as §1

ETV5 = ETV5 (Homo sapiens, UniProt P41161 1-510); settings: protein: recombinant; tags: N-terminal GST; dsDNA, one strand shown
In short: as §1

HSF1 = HSF1 (Homo sapiens, UniProt Q00613 1-529); settings: protein: recombinant; tags: N-terminal GST; chain copies: 3; dsDNA, one strand shown
In short: as §1

ELF4 = ELF4 (Homo sapiens, UniProt Q99607 1-663); settings: protein: recombinant; tags: N-terminal GST; dsDNA, one strand shown
In short: as §1

ELK4 = target: T7, ELK4 (Homo sapiens, UniProt P28324-2 1-405); settings: protein: recombinant; tags: N-terminal GST; dsDNA, one strand shown
T7 sequence: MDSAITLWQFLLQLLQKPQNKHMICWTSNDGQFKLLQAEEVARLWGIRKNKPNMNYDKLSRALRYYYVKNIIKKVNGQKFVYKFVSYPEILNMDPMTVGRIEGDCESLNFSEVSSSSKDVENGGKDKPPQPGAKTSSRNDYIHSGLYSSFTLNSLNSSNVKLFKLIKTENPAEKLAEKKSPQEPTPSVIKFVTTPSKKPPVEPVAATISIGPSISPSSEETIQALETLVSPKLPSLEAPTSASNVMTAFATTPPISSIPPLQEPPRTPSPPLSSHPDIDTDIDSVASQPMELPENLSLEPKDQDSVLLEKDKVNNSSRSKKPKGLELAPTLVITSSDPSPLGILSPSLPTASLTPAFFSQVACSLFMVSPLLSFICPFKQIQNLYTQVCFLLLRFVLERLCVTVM
In short: as §1

ELF3 = target: T8, ELF3 (Homo sapiens, UniProt P78545 1-371); settings: protein: recombinant; tags: N-terminal GST; dsDNA, one strand shown
T8 sequence: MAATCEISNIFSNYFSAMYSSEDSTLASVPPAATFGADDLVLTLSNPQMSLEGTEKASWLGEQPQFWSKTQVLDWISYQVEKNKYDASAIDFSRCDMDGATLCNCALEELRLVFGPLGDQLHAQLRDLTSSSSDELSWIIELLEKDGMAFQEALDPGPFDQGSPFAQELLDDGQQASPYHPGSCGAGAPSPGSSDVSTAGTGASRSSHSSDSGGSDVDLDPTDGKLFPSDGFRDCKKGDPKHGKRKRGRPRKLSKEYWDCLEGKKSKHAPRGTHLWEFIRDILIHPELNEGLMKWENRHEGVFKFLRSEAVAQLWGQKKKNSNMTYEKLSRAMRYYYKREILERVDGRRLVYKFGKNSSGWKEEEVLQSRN
In short: as §1

CRX = CRX (Homo sapiens, UniProt O43186 1-299); settings: protein: recombinant; tags: N-terminal GST; dsDNA, one strand shown
In short: as §1

ELK3 = target: T9, ELK3 (Homo sapiens, UniProt P41970 1-407); settings: protein: recombinant; tags: N-terminal GST; dsDNA, one strand shown
T9 sequence: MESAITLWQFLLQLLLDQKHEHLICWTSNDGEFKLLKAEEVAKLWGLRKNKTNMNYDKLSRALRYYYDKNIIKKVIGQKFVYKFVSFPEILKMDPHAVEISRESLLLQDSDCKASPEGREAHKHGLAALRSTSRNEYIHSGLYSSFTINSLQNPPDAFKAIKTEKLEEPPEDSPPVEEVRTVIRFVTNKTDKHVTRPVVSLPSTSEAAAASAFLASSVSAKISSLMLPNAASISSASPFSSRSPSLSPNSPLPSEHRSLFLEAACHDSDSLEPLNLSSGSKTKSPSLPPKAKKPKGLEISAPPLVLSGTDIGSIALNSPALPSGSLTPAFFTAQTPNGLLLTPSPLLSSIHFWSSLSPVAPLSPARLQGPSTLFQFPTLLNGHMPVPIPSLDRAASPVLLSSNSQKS
In short: as §1

ETV2 = target: T10, ETV2 (Homo sapiens, UniProt O00321 1-342); settings: protein: recombinant; tags: N-terminal GST; dsDNA, one strand shown
T10 sequence: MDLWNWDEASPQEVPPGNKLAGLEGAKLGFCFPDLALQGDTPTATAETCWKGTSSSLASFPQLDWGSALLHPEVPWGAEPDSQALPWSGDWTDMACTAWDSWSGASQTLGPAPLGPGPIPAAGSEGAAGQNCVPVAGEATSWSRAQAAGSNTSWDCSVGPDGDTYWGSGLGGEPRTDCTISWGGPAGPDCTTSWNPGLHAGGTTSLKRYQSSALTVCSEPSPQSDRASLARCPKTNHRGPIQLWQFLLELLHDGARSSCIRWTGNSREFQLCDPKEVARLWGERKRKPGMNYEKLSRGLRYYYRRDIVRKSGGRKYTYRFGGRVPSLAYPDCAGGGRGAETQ
In short: as §1

ETV1 = ETV1 (Homo sapiens, UniProt P50549 1-477); settings: protein: recombinant; tags: N-terminal GST; dsDNA, one strand shown
In short: as §1

Sequence of SPIB (Q01892 whole entry): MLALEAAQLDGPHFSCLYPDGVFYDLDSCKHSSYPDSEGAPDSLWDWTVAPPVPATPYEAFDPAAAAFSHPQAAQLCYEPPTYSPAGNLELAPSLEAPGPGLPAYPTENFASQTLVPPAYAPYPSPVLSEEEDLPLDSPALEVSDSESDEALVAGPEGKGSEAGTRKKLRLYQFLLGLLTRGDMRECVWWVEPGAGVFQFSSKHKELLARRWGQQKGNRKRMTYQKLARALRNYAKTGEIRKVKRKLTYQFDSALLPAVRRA
Sequence of ELF1 (P32519 whole entry): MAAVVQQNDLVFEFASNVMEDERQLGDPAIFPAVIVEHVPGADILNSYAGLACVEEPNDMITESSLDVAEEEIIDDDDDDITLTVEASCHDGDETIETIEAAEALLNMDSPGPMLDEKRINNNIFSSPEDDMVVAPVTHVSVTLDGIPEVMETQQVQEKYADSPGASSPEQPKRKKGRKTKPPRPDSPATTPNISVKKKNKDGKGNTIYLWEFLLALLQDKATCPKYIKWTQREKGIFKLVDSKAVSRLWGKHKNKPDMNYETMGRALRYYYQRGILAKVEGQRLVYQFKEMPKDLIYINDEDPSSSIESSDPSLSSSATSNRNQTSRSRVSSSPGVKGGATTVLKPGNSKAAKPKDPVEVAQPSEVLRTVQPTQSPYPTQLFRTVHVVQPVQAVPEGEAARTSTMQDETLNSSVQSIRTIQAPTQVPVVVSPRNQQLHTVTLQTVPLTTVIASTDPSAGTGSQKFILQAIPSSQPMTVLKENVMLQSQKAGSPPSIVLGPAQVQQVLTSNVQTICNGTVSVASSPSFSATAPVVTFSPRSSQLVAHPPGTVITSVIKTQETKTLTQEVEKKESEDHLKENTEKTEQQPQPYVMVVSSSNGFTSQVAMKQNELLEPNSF
Sequence of HSF1 (Q00613 whole entry): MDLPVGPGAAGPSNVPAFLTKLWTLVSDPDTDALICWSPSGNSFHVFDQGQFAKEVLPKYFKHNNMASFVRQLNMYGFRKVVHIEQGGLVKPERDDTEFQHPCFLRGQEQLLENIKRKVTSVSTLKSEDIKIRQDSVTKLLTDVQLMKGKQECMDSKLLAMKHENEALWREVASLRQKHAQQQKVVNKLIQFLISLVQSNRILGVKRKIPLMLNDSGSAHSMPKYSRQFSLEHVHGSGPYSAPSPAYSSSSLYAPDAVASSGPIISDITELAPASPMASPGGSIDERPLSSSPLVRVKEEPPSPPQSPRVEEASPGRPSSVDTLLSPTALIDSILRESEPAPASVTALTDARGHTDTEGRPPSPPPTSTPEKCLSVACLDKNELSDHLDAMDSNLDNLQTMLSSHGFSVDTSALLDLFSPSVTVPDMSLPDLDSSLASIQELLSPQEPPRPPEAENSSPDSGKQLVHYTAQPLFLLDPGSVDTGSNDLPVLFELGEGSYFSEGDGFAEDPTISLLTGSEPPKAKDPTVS
Sequence of ELF4 (Q99607 whole entry): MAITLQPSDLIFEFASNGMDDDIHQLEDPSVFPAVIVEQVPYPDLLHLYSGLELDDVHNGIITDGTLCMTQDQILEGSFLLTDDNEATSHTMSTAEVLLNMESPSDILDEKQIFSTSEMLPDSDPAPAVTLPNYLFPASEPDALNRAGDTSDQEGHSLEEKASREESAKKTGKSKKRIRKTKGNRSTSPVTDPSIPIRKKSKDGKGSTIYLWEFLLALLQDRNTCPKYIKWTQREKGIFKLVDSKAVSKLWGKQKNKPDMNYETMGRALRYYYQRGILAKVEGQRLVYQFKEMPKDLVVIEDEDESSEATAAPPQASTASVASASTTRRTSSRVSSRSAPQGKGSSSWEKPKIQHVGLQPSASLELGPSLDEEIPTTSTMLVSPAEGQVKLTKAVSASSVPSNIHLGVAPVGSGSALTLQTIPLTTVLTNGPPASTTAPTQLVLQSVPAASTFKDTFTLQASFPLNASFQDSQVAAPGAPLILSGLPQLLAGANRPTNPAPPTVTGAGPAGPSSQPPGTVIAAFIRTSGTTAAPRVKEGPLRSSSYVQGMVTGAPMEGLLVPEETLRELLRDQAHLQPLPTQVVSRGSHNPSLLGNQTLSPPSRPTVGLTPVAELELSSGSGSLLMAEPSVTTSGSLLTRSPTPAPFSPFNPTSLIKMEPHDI
Sequence of ETV5 (P41161 whole entry): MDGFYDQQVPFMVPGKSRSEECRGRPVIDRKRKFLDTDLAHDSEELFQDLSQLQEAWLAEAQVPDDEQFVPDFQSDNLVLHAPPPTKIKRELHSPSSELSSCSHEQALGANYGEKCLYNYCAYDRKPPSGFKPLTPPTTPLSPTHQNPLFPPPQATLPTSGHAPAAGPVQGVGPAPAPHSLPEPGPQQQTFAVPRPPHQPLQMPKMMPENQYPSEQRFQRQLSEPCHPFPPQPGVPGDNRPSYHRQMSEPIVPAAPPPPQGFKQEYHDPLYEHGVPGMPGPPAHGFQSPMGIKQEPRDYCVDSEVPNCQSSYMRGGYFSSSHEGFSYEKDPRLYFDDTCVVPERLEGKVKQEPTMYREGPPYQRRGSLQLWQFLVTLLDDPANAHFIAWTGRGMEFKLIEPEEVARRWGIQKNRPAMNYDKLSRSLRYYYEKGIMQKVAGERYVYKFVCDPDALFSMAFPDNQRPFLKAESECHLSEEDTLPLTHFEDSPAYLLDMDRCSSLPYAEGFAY
Sequence of ETV1 (P50549 whole entry): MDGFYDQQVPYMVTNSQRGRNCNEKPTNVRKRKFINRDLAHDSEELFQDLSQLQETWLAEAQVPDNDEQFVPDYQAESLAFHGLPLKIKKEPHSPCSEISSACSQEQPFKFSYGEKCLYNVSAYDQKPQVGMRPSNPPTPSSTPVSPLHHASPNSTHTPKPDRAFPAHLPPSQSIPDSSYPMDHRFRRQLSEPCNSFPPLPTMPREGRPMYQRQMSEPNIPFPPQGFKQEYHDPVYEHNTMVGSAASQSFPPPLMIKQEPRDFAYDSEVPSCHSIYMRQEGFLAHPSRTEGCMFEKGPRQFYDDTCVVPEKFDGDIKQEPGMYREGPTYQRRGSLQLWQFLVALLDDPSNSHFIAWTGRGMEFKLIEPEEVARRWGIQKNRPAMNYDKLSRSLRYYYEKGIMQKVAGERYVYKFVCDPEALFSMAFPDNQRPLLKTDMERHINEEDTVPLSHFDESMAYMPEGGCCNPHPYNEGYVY
Sequence of CRX (O43186 whole entry): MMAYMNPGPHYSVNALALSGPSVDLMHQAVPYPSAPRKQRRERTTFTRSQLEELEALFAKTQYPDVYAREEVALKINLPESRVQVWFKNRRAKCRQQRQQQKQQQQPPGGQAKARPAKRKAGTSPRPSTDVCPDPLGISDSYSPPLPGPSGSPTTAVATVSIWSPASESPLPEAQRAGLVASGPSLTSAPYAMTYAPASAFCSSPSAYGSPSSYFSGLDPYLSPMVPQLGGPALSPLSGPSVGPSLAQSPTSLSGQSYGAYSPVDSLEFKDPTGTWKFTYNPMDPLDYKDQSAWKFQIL

## CCAAAT
FLI1
  binding signal: 1.02 fold enrichment (6-mer frequency, TF over GST control)
ELK1
  binding signal: 1.1 fold enrichment (6-mer frequency, TF over GST control)
GABPA
  binding signal: 1.01 fold enrichment (6-mer frequency, TF over GST control)
ERG
  binding signal: 1.1 fold enrichment (6-mer frequency, TF over GST control)
ELF1
  binding signal: 1.16 fold enrichment (6-mer frequency, TF over GST control)
EHF
  binding signal: 1.05 fold enrichment (6-mer frequency, TF over GST control)
SPI1
  binding signal: 1.09 fold enrichment (6-mer frequency, TF over GST control)
SPIB
  binding signal: 1.04 fold enrichment (6-mer frequency, TF over GST control)
FEV
  binding signal: 1.08 fold enrichment (6-mer frequency, TF over GST control)
ETV5
  binding signal: 1.06 fold enrichment (6-mer frequency, TF over GST control)
HSF1
  binding signal: 1.02 fold enrichment (6-mer frequency, TF over GST control)
ELF4
  binding signal: 1.17 fold enrichment (6-mer frequency, TF over GST control)
ELK4
  binding signal: 1.04 fold enrichment (6-mer frequency, TF over GST control)
ELF3
  binding signal: 1.11 fold enrichment (6-mer frequency, TF over GST control)
CRX
  binding signal: 1.18 fold enrichment (6-mer frequency, TF over GST control)

## CTGGCC
FLI1
  binding signal: 1.22 fold enrichment (6-mer frequency, TF over GST control)
ELK1
  binding signal: 1.13 fold enrichment (6-mer frequency, TF over GST control)
GABPA
  binding signal: 1.19 fold enrichment (6-mer frequency, TF over GST control)
ERG
  binding signal: 1.29 fold enrichment (6-mer frequency, TF over GST control)
ELF1
  binding signal: 1.23 fold enrichment (6-mer frequency, TF over GST control)
EHF
  binding signal: 1.13 fold enrichment (6-mer frequency, TF over GST control)
SPI1
  binding signal: 1.28 fold enrichment (6-mer frequency, TF over GST control)
SPIB
  binding signal: 1.18 fold enrichment (6-mer frequency, TF over GST control)
ELK3
  binding signal: 1.06 fold enrichment (6-mer frequency, TF over GST control)
FEV
  binding signal: 1.13 fold enrichment (6-mer frequency, TF over GST control)
ETV5
  binding signal: 1.19 fold enrichment (6-mer frequency, TF over GST control)
HSF1
  binding signal: 1.01 fold enrichment (6-mer frequency, TF over GST control)
ELF4
  binding signal: 1.2 fold enrichment (6-mer frequency, TF over GST control)
ELK4
  binding signal: 1.35 fold enrichment (6-mer frequency, TF over GST control)
ETV2
  binding signal: 1.04 fold enrichment (6-mer frequency, TF over GST control)
ELF3
  binding signal: 1 fold enrichment (6-mer frequency, TF over GST control)
ETV1
  binding signal: 1.15 fold enrichment (6-mer frequency, TF over GST control)
